The source made the active and inactive calls. How the source made its calls: active means hit-call score of the fitted dose curve at least 0.9, where 1 is the maximum; inactive means score below 0.9.

Signal transducer and activator of transcription 3 (Homo sapiens), sequence (P40763 whole entry, looked up): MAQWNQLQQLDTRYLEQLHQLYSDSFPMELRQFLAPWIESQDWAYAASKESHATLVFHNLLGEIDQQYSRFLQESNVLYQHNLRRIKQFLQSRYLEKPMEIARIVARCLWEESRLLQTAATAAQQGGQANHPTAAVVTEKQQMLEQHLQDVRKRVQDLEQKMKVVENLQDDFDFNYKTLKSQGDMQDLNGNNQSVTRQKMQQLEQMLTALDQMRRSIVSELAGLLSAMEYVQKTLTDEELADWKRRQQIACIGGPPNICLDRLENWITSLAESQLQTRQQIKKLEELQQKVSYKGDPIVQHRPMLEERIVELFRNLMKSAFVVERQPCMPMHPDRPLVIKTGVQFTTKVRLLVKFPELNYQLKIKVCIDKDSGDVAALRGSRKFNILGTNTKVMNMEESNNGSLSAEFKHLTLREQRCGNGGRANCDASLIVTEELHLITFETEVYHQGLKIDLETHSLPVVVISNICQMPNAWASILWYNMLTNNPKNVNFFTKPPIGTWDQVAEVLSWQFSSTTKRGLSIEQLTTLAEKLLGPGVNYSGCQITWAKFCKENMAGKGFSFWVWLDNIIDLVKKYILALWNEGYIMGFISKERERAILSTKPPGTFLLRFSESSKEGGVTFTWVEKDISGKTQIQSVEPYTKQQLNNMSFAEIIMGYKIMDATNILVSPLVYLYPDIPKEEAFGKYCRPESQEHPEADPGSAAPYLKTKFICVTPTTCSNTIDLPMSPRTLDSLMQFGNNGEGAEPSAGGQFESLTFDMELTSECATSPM

The assay addresses Signal transducer and activator of transcription 3 (Homo sapiens) (UniProt P40763). The assay is described as follows: ATG_STAT3_CIS: Attagene CIS-FACTORIAL HepG2 Assay for human Signal Transducer and Activator of Transcription 3 (STAT3) (AID 2282963). The conditions noted are these: HepG2, Attagene cis-factorial STAT3 reporter transcription; actives raise or lower the signal. On the procedure:
ATG_CIS is a cell-based, multiplexed-readout assay that uses HepG2, a human liver cell line, with measurements taken at 24 hours after chemical dosing in a 24-well plate.ATG_STAT3_CIS is one of 52 assay component(s) measured or calculated from the ATG_CIS assay. It is designed to make measurements of mRNA induction, a form of inducible reporter, as detected with fluorescence intensity signals by Reverse transcription polymerase chain reaction (RT-PCR) and Capillary electrophoresis technology.Data from the assay component ATG_STAT3_CIS was analyzed into 1 assay endpoint. This assay endpoint, ATG_STAT3_CIS, was analyzed with bidirectional fitting relative to DMSO as the negative control and baseline of activity. Using a type of inducible reporter, measures of mRNA for gain or loss-of-signal activity can be used to understand the reporter gene at the transcription factor-level as they relate to the gene STAT3. Furthermore, this assay endpoint can be referred to as a primary readout, because this assay has produced multiple assay endpoints where this one serves a reporter gene function. To generalize the intended target to other relatable targets, this assay endpoint is annotated to the dna binding intended target family, where the subfamily is stat protein.
Human liver HepG2 cells are transiently transfected with multiple reporter transcription units (MRTUs) in 6-well plates using FuGene 6 reagent (Roche; 3 ml FuGene/1 mg DNA). The MRTU constructs are regulated by a cis-regulating element (promoter). […] A major difference between the CIS and TRANS system is that in CIS activities of endogenous TFs are measured, whereas the TRANS assay evaluates changes in activities of exogenous, chimeric NR-Gal4 proteins. […] At the end of 24 hour incubation, total RNA was isolated using TriZol reagent (Invitrogen). The isolated RNA is then reverse-transcribed using oligo(dT) primer and Mo-MLV reverse transcriptase (Invitrogen) with DNAse I (Ambion) treatment for 30 min. The one-tenth of the produced cDNA was amplified by PCR using Taq DNA polymerase (Invitrogen) and two reporter sequence-specific primers. The PCR products were fluorescently labeled by primer extension with 6-arboxyfluorescein (6-FAM) 5'-labeled reporter sequence-specific primer (2 min at 95 C, 20 s at 68 C and 10 min at 72 C) and these products were digested with 5U of HpaI (New England Biolabs) for 2h at 37 C. The fragments were purified using Qiaquick PCR columns (Qiagen), analyzed on an ABI 3130xL genetic analyzer (Applied Biosystems) with peak positions identified by using a set of X-rhodamine (ROX)-labeled MapMarker1000 molecular weight standards (BioVentures). The raw capillary electrophoresis data was processed using Attagraph software (Attagene).
As for `CCC(CO)CO`, the molecule was called inactive.

Turning to `O=C(c1ccc(O)cc1)c1ccc(O)cc1O`, the molecule was called inactive.

In the case of `CCN(Cc1cccc(S(=O)(=O)O)c1)c1ccc(C(=C2C=CC(=[N+](CC)Cc3cccc(S(=O)(=O)[O-])c3)C=C2)c2ccccc2)cc1`, the molecule was called inactive.

Regarding `O=CC1CC1`, the molecule was classed as inactive.

Consider `Cn1c([N+](=O)[O-])cnc1COC(N)=O`, for which the call was inactive.

With `CCOC(=O)[C@H](C)O`, the call was inactive.

Turning to `NC(=O)OCC(COC(N)=O)c1ccccc1`, the result was inactive.

For the molecule `O=C1OC(=O)c2cc(Oc3ccc4c(c3)C(=O)OC4=O)ccc21`, the molecule was called inactive.

As to `CCOC(=O)CC(C(C)=O)C(C)=O`, the call was inactive.

For `Cc1ccc2oc(=O)ccc2c1`, the result was inactive.

Consider `CCCCCc1ccc(Cl)cc1`, for which the call was inactive.

Take `CC1(C)O[C@@H]2C[C@H]3[C@@H]4C[C@H](F)C5=CC(=O)CC[C@]5(C)[C@H]4[C@@H](O)C[C@]3(C)[C@]2(C(=O)CO)O1`: the molecule was called inactive.

As to `Cc1ccc(N)c([N+](=O)[O-])c1`, the molecule was classed as inactive.

Take `CO[Si](CCC1CCC2OC2C1)(OC)OC` (stereo not given): the result was inactive.

`CC(C)c1ccc2cc(C(C)C)ccc2c1`: the call was inactive.

On to `O=C(O)CC(C(=O)O)C(CC(=O)O)C(=O)O` (stereo not given), for which the outcome was inactive.

For the molecule `CCOC(=O)CC`, the molecule was called inactive.

Regarding `C=CC(C)(CCC=C(C)C)OC(=O)C(C)C` (stereo not given), the outcome was inactive.

Regarding `CC(C)c1ccc(C=O)cc1`, the molecule was classed as inactive.

Turning to `CCc1ccc2c(c1)C(=O)c1ccccc1C2=O`, the result was inactive.

Regarding `COc1cc(C)ccc1C(C)C`, the call was inactive.

On to `CCOC(=O)c1ccc(N(C)C)cc1`, for which the outcome was inactive.

For the molecule `CCCCCCCCCCCCCOP(=O)(O)O`, the call was inactive.

Take `C=CC(=O)OCCOC1C2CCC1C1CC=CC12` (stereo not given): the outcome was inactive.

As for `c1ccc(CNCc2ccccc2)cc1`, the molecule was called inactive.

For `C=CC(=O)OCCC(=O)O`, the molecule was classed as inactive.

In the case of `O=c1[nH]nc(-c2ccc([N+](=O)[O-])o2)o1`, the outcome was inactive.

For `CC(C)c1ccc2c(C(C)C)cc(C(C)C)c(S(=O)(=O)O)c2c1`, the result was inactive.

As for `C=C[Si](C)(C)O[Si](C)(C)C=C`, the molecule was called inactive.

`Cc1cccc(N)n1`: the call was inactive.

In the case of `COC(=O)/C=C/C(C)=C\C=C\C(C)=C\C=C\C=C(C)\C=C\C=C(C)\C=C\C(=O)O`, the result was inactive.

As for `CC(C)=CCCC(C)C=O` (stereo not given), the outcome was inactive.

Regarding `SCCc1cnccn1`, the molecule was classed as inactive.

As to `C(=CC=Nc1ccccc1)C=CNc1ccccc1`, the outcome was inactive.

Take `C=CC(=O)OCCOC(=O)C=C`: the result was inactive.

`CC[C@H]1OC(=O)[C@H](C)[C@@H](O[C@H]2C[C@@](C)(OC)[C@@H](O)[C@H](C)O2)[C@H](C)[C@@H](O[C@@H]2O[C@H](C)C[C@H](N(C)C)[C@H]2O)[C@](C)(O)C[C@@H](C)C(=NOCOCCOC)[C@H](C)[C@@H](O)[C@]1(C)O`: the molecule was classed as inactive.

In the case of `CCCCCCCCc1ccc(Nc2ccc(CCCCCCCC)cc2)cc1`, the result was inactive.

On to `CCOC(F)(F)C(F)(F)C(F)(F)C(F)(F)F`, for which the call was inactive.

On to `O=C(O)c1cc2ccccc2nc1C(=O)O`, for which the molecule was called inactive.

For `CC(=O)[C@H]1[C@H](C#N)C[C@H]2[C@@H]3CC=C4C[C@@H](O)CC[C@]4(C)[C@H]3CC[C@@]21C`, the molecule was called inactive.

The values above are taken from PubChem BioAssay (EPA / NIEHS).
